From PubChem
Rows were chosen to be rich in hits. Some 21% of all compounds tested hit in one or more screens of this group.
AMA1-RON2 inh – disrupts binding of P. falciparum AMA1 to RON2. AlphaScreen AMA1-biotinylated RON2 peptide binding. Potency, µM (series often up to 58.2 µM), for the others: top-dose activity change, negative = inhibition, hits mostly inhibitors. 360,000 compounds, 0.2% hits;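 further: potency means the concentration at half of the fitted maximal effect; 0% = vehicle wells and -100% = peptide control; nearly all actives have a fitted effect of over 45% in size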
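AMA1 (3D7) with his tag at 25 nM final met compounds first, then biotinylated RON2 peptide at 25 nM; detection used donor plus acceptor beads, 10 µg/mL apiece, read by AlphaScreen after 30 min at room temperature.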
HCV inhibitor – HCV inhibition | 340,000 compounds, 3.4% hits | Huh7.5.1 HCVcc-Cre infection, luciferase reporter, 44 h | Potency, µM (top dose mostly 41.8 µM), inactives show at the top dose activity change, negative = inhibition, usual class: inhibitors; further: potency means the concentration at half of the fitted maximal effect; on the % scale 0 is the no-effect control and ±100 the full control effect
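Antiviral activity was scored by luciferase reporter output from cells infected with HCVcc-Cre (~0.5 moi) in presence of compound, 44 h infection period, cells seeded 1,000/well 4 h prior.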
Cycloheximide cs – counter-screen for Shiga toxin inhibitors: cycloheximide protein synthesis inhibition. 300,000 compounds, 12% hits. cell reporter, cycloheximide protein synthesis inhibition counterscreen. max response, %; in the data active means max response mostly above about 13%, no sharp cut-off; inactive means mostly below about 14%; further: read at 38.3 µM for the half of the compounds with a filed dose; 0% is about no effect
Pf growth 48h – inhibits P. falciparum growth in the first generation, 48 h. P. falciparum luciferase growth in erythrocytes, 48 h. Potency, µM (highest dose often 28.7 µM), for inactives: at the top dose activity change, negative = inhibition, hits mostly inhibitors. 310,000 compounds, 5.9% hits. AID 504832; further: potency means the concentration at half of the fitted maximal effect; on the % scale 0 is the no-effect control and ±100 the full control effect
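Here the parasites carry a stable luciferase gene and grow inside erythrocytes in Albumax-based RPMI medium with compound for one erythrocytic cycle. Activity is scored as loss of luminescent signal.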
Shiga inhibitor – inhibitors of Shiga toxin in Vero cells. inhibition, % at 38.7 µM. Vero cells, Shiga toxin protein synthesis inhibition reporter. 290,000 compounds, 9.2% hits; in the data active means inhibition mostly above about 28%, no sharp cut-off; inactive means mostly below about 43%; further: 0% is about no effect
Pf growth 96h – inhibits malaria parasite growth, 96 h; P. falciparum luciferase reporter growth, 96 h; Potency, µM (titrated, usually from 28.7 µM), inactives show top-dose activity change, negative = inhibition, usual class: inhibitors; 320,000 compounds, 6.9% hits; further: potency means the concentration at half of the fitted maximal effect; on the % scale 0 is the no-effect control and ±100 the full control effect
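Two parasite generations (96 h, 37 C, 5% CO2) of compound exposure in infected erythrocytes (0.05% parasitemia, 2% hematocrit). Luciferase-reporter P. falciparum; decreased luminescence indicates inhibited growth, aimed at apicoplast-acting delayed death.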
* = called active by the depositor; ? = inconclusive; . = no result given; [ ] = dose if it differs, or a comment. Unless noted, the call rests on the fitted dose curve; in most records, active means well fitted curve in the direction sought with a large enough effect; inconclusive means small, poorly fitted or top-dose-only effect, or another doubt; inactive means no such curve, though single readings can be large; an effect the other way counts as inactive or inconclusive.

SMILES	AMA1-RON2 inh	HCV inhibitor	Cycloheximide cs	Pf growth 48h	Shiga inhibitor	Pf growth 96h
CCN(CC)S(=O)(=O)c1ccc(N2CCOCC2)c(NS(=O)(=O)c2ccc(OC)cc2)c1	0%	-16%	9	51%	-1	?
COc1ccc(CCNC(=O)c2cc3c(=O)n4ccccc4nc3n(CC3CCCO3)c2=N)cc1 (stereo not drawn)	-2%	?	.	.	.	.
Cc1cccc(C(=O)CC(=O)c2cc(Cl)ccc2O)c1	82%	?	27*	.	50*	.
CCc1c(C)sc(NC(=O)c2cc(C(C)C)on2)c1C#N	-2%	-23%	13*	23%	55*	55%
COCCn1c(C)cc(C(=O)CSc2nc(C)c(C)c(C)n2)c1C	0%	-5%	11	-26%	24	?
COc1ccc(NC(=O)CN2CCN(C(=S)NC3CCCC3)CC2)cc1	3%	9%	-5	32%	-6	28%
Cc1cc(NCCCN2CCOCC2)n2ncc(-c3ccc(Cl)cc3)c2n1	35%	13µM*	22*	39%	59	22%
COc1ccccc1C(=O)Nc1ccc2c(c1)CCCN2C(=O)c1cccs1	-17%	?	22	-3%	25	2%
CCOc1ccc(Cn2nnc(C(=O)NCCc3ccc(Cl)cc3)c2N)cc1	2%	-5%	-6	.	1	5.2µM*
c1ccc2c(-c3[nH]ncc3CNCCCn3ncc4ccccc43)cccc2c1	-11%	10µM*	-1	15µM*	5	12%
O=C(c1ccco1)N1CCN(c2ccc(F)cc2)CC1	3%	23%	26	33%	100*	-8%
O=C(O)CC1(CC(=O)Nc2ccc(F)c(Cl)c2)CCCCC1	-15%	6%	1	2%	-13	13%
COc1ccc(CN2CCCC(N3CCN(c4ccc(OC)cc4)CC3)C2)cc1 (stereo not drawn)	7%	-1%	-2	-34%	1	-15%
Cn1ncc2c(O/N=C(\N)c3ccc(C(C)(C)C)cc3)ncnc21	4%	5.6µM*	-3	?	22	?
COc1ccc(CNC(=O)CS(=O)Cc2nc(-c3ccc(OC)c(OC)c3)oc2C)cc1 (stereo not drawn)	5%	-4%	13	-16%	-4	-26%
Cc1ccc(C(=O)N/C(=C\c2cn(C)c3ccccc23)C(=O)NCCCN2CCOCC2)cc1	1%	-4%	-1	?	11	-9%
COc1ccc(C(=O)Nc2ccc(NC(=O)c3cccc(F)c3)cn2)cc1	-17%	?	-2	?	15	?
CCCc1c(O)nc(SCCN(CC)CC)n(C(=O)c2ccccc2)c1=O	0%	21%	-2	?	-8	13µM*
CCOC(=O)c1c(CN2CCCCC2)n(C)c2cc(Br)c(O)cc12	-2%	-25%	-4	.	-6	.
CN(C)c1ccc(C=NN2CCCCCC2)cc1	0%	-6%	.	.	.	.
O=C(NC(=S)NC1CCCC1)c1ccccc1	-9%	-5%	43*	22%	67*	43%
O=c1[nH]c(/C=C/c2ccccc2)c([N+](=O)[O-])c(=O)[nH]1	-1%	21%	-3	8%	-12	10µM*
O=C(Nc1ccc(F)cc1)c1cc(S(=O)(=O)Nc2ccc(F)cc2)cs1	-23%	-2%	0	13%	-9	12µM*
CC(C)c1cccc(C(C)C)c1OCCCCCN1CCOCC1	-4%	-15%	.	.	.	.
Cc1nc(S(=O)(=O)c2ccc(Cl)cc2)c(NCc2ccccc2)o1	-3%	?	-1	.	-7	.
CS(=O)(=O)c1ccc(-c2sc3ccccc3c2C(=O)NCCCN2CCOCC2)cc1	15%	-7%	.	.	.	.
CCOC(=O)[C@@H]1[C@H]2COc3ccccc3[C@@H]2N2C(=O)N(c3ccc(C(F)(F)F)cc3)C(=O)[C@]12C	-5%	-7%	.	.	.	.
COCc1c(C(=O)Nc2ccc(Cl)cc2F)oc2ccccc12	4%	-2%	29*	76%	185*	68%
COc1ccc(-c2nnc3ccc(SCC(=O)Nc4nc5ccc(C)cc5s4)nn23)cc1OC	-9%	6%	0	13µM*	14	?
COc1ccccc1CNC(=O)C(c1ccccc1)c1ccccc1	6%	5%	-2	-1%	-11	?
